Screening data (PubChem BioAssay)
This is a sample that favours compounds with a hit; in the whole collection about 3.6% have one here.
mHTT CaM bind: mutant huntingtin-calmodulin interaction inhibitors – biochemical, AlphaScreen, primary screen. AlphaScreen His-mHTT/GST-CaM binding, luminescence. inhibition, % at 15 µM. hit rate 3.6% among 190,000;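 note: 0% = both proteins with DMSO and 100% = one protein alone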
Pf apPOL block: Pf-apPOL inhibitors, biochemical, fluorescence; Plasmodium falciparum apicoplast DNA polymerase (apPOL); Recombinant Pf-apPOL, molecular beacon fluorescence, 1.5 h; inhibition, % at 10 µM; hit rate 0.25% among 210,000
* marks the source's active call; other numbers are inactive results; i = inactive; nt = no result given. Cut-off read from the data, not from the text of the source: active = inhibition above about 50%; inactive = the rest.

SMILES	mHTT CaM bind	Pf apPOL block
O=C(Cc1ccc(F)cc1)N1CCN(c2nc(CN3CCOCC3)cs2)CC1	17	-1
Clc1cccc(CNc2cc3c(cc2Br)OCCO3)c1	88*	-4
CCCC(=O)NC(c1cccs1)c1cc([N+](=O)[O-])c2cccnc2c1O (centres undefined)	100*	5
COc1ccc(-c2cc(-c3cc(OC)ccc3O)[nH]n2)cc1	72*	-3
c1ccc(CN2CCc3nc(N4CCCC4)ncc3C2)cc1	48	6
O=C(CCC1NC(=O)c2ccccc2NC1=O)Nc1ccc(F)c(Cl)c1 (centres undefined)	-10	-6
COc1ccc2c(c1)C1C=CCC1C(c1ccc([N+](=O)[O-])cc1)N2 (centres undefined)	95*	4
Cc1oc(C2CCN(C(=O)c3cc4ccccc4[nH]3)CC2)nc1C(=O)N1CCCC1	83*	1
CCCC(=O)N1CCN(c2nc(C(C)C)c3c(c2C#N)CC(C)(C)OC3)CC1	0	89*
CC1=NN(C(=O)CCCc2ccccc2)C(O)(c2ccc(Br)cc2)C1 (centres undefined)	58*	1
CC(C)(C)c1ccc(C2SCC(=O)N2c2ccc(F)cc2)cc1 (centres undefined)	-5	0
C#CC1(OCC(O)CN2CCCC(C)C2)CCCCC1 (centres undefined)	1	-3
Cc1ccc(F)cc1NC(=O)Cn1[nH]c2c(cnc3ccc(F)cc32)c1=O	95*	1
Cc1cccc(CNC(=O)C2CCN(c3ccc(Br)cc3F)C2=O)c1 (centres undefined)	-1	-1
CCc1ccc(S(=O)(=O)N2CCN(Cc3nc4ccccc4[nH]3)CC2)s1	100*	-52
CCCc1ccc(S(=O)(=O)NCc2nc3cccnc3n2C2CCCC2)cc1	6	-12
O=C(CN1CCOCC1)N1N=C(c2ccc(F)cc2)CC1c1ccccc1F (centres undefined)	14	-4
O=C(O)COC1CCCCC1c1ccco1 (centres undefined)	0	nt
O=C(CC1CCCC1)N1CCN(Cc2noc3ccccc23)CC1	0	-1
Cc1cc(C)cc(NC(=O)Cc2nc(-c3ccccc3)n[nH]2)c1	-6	-2
Cc1ccc(Cl)cc1NC(=O)N1CCCC1c1cc(C(C)C)no1 (centres undefined)	-7	-1
COc1ccc(C2Oc3ccccc3C3=C2C(c2cccs2)n2ncnc2N3)cc1OC (centres undefined)	56*	-5
Cc1ccc(NC(=O)c2cccnc2-c2ccsc2)c(C)c1	1	1
Cc1ccc(S(=O)(=O)N2CCCC(C)(C(=O)NCc3ccc(F)cc3)C2)cc1C (centres undefined)	89*	-1
O=C1NC(=O)C2(COC(c3ccc([N+](=O)[O-])cc3)OC2)S1 (centres undefined)	1	0
SMILES	mHTT CaM bind	Pf apPOL block
Cc1nnc(C2CCCN(C(=O)c3cc(-c4cccs4)[nH]n3)C2)s1 (centres undefined)	-8	-10
CCc1ccc(S(=O)(=O)N2CCC(CN3CCC(C)CC3)CC2)cc1	-9	-3
Nc1cc(C2CCN(C(=O)Nc3ccc(Br)cc3)CC2)no1	-7	-6
COc1ccc(C2CC(=O)Nc3n[nH]c(-c4ccccc4)c32)cc1 (centres undefined)	-1	-2
CC(C)Cc1nnc(NC(=O)CCCc2ccccc2)s1	2	-2
O=C(NCc1ccccc1)N1CCC2(CC1)Nc1cc(F)ccc1-n1cccc12	51*	-2
Cc1ccc(NC(NC(=O)c2cccs2)C(=O)c2ccccc2)cc1C (centres undefined)	-3	-1
CCOc1ccccc1CN1CCC(c2nc3cccnc3n2CC)C1 (centres undefined)	18	-5
CCn1c(C2CCN(S(=O)(=O)c3ccc4c(c3)CCC4)C2)nc2cccnc21 (centres undefined)	5	0
CCOc1ccc(N=c2scc(-c3ccc(Cl)s3)n2CCCO)cc1	35	-2
O=C1Nc2ccccc2SC1c1ccccc1 (centres undefined)	nt	-3
O=C(CCc1ccccc1)N1CCC(n2nnc3cc(F)ccc3c2=O)CC1	25	-3
CCOC(=O)CNC(=O)N1CCc2cn(CC)c3cccc(c23)C1	5	-2
COc1ccc2[nH]cc(CCN3CC(C(=O)Nc4ccc(C)c(Cl)c4)CC3=O)c2c1 (centres undefined)	75*	5
CC(C)(C)N=C1Nc2ncccc2NC12CCN(C(=O)NC1CCCCC1)C2 (centres undefined)	3	-4
O=C(C1CCN(c2ccc3ccccc3c2)C1=O)N1CCN(Cc2ccccc2)CC1 (centres undefined)	54*	-1
O=C(NCc1ccco1)c1ccc(NC(=O)N2CC3CCCN3c3ccccc32)cc1 (centres undefined)	15	1
COc1ccc(-c2c(C)c3cc(OC(=O)c4ccc([N+](=O)[O-])cc4)ccc3oc2=O)cc1	2	1
O=C(c1ccc2c(c1)C1C=CCC1C(c1ccc([N+](=O)[O-])cc1)N2)N1CCCC1 (centres undefined)	48	-17
Cc1cccc(NC(=O)CCC2CCN(c3cc(NC4CC4)ncn3)CC2)c1C	15	-1
CCOc1cc(OCC)cc(C(=O)Nc2ccccn2)c1	-9	0
COc1cc(OC)c2ccc(=O)oc2c1C(CC(=O)N1CCCC1)c1ccc2c(c1)OCO2 (centres undefined)	36	4
CN(C)c1ncncc1N1CCC(C(=O)N2CCN(c3cccc(Cl)c3)CC2)CC1	74*	-3
Cc1ccc(N2C(=O)NC3CC2(C)Oc2ccc(Br)cc23)cc1C (centres undefined)	36	-2
CC1CN(S(=O)(=O)c2ccc3oc4ccccc4c3c2)CC(C)O1 (centres undefined)	-5	nt
SMILES	mHTT CaM bind	Pf apPOL block
Cc1ccccc1C(=O)N1CCCN(Cc2nc3ccc(F)cc3o2)CC1	23	-14
CC(=O)N1CCCC(c2ccnc(Nc3cccc(F)c3)n2)C1 (centres undefined)	32	-2
CCCNC(=O)CCc1nc2ccccc2n(Cc2ccccc2C)c1=O	1	-8
COc1cc(C(=O)N2N=C(c3ccccc3)CC2c2ccc(N(C)C)cc2)cc(OC)c1OC (centres undefined)	97*	-1
COc1ccc(/C=c2\sc3nc(-c4ccccc4Br)nn3c2=O)cc1	-2	0
c1ccc2c(N3CCN(c4ncnc5ccccc45)CC3)ncnc2c1	-4	57*
COc1ccc(N2CCN(CC(O)COC3CC(C)CCC3C(C)C)CC2)cc1 (centres undefined)	62*	0
Cc1ccccc1C1CCCN1C(=O)CCc1ccccc1 (centres undefined)	31	-2
Nc1c(C(=O)O)cc(Br)c2c1C(=O)c1ccccc1C2=O	52*	-8
Cc1nc(Nc2ccc(C)c(F)c2)c2cc(C)sc2n1	6	0
Cc1ccnc(NC(c2ccc3c(c2)OCO3)c2ccc3cccnc3c2O)c1 (centres undefined)	99*	1
CCOCCCNC(=O)c1ccc2c(c1)nc(C)n2-c1cc(C)cc(C)c1	18	-20
CS(=O)(=O)Oc1ccc2c(c1)OC(=Cc1ccncc1)C2=O	0	-4
Cc1ccccc1C(=O)N1CCCN(c2ncccc2-c2nc(C(C)C)no2)CC1	9	-8
CCCCNC(=O)C1CCN(c2nccc(C)n2)CC1	-10	-5
O=C(Nc1ccc(N2CCCN(Cc3cccs3)CC2)nc1)C1CCCC1	11	-3
COc1ccc(-c2oc(NC(=O)C(F)(F)F)c(C#N)c2-c2ccc(OC)cc2)cc1	63*	0
CC1(C)CC(=O)C2=C(C1)c1c(ccc3ncccc13)NC2c1ccc(Br)cc1 (centres undefined)	25	3
Cc1c(C)c2cc3c(-c4ccc(F)cc4)coc3cc2oc1=O	1	-3
CC(CC(=O)Nc1cccc(Cl)c1Cl)c1ccccc1 (centres undefined)	-43	-13
